Screening data: PubChem, Sanford-Burnham Center for Chemical Genomics
A selection: hits, their analogues and other compounds. The true share with any hit is near 4%.
Peg3 promoter = inhibitors of Peg3 promoter | HeLa PEG-Prom luciferase reporter, luminescence, overnight | inhibition, % at 20 µM | hit rate 1.7% among 360,000 | AID 588405;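 active = inhibition of at least 50% at 20 µM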
TROY signal inh = inhibitors of TROY-dependent NF-kB signaling. hit rate 0.98% among 360,000. Q293 LMP1-TROYcd NF-kB luciferase reporter, 4 h. AID 1347056. inhibition, % at 10 µM;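 active = compounds whose plate-normalised and pattern-corrected inhibition of the luciferase reporter signal at the single screening dose is 50% or more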
TWEAK Fn14 block = TWEAK-Fn14 signaling inhibition. hit rate 2% among 360,000. TWEAK-stimulated Fn14 reporter cells, luciferase luminescence, 8 h. inhibition, % at 10 µM; in the data active = inhibition above about 50%
KKLEB cytotox = reduces viability of KKLEB cystic fibrosis airway cells; KKLEB CF airway cells viability, ATPlite luminescence, overnight; hits give low values; cells stimulated with P. aeruginosa culture filtrate; activity change (cytotoxicity), % at 5 µM; hit rate 0.36% among 360,000; AID 602141;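 active = corrected activity change at or below -50% at 5 µM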
HIF-2a inh = blocks HIF-2a reporter activity; hit rate 0.72% among 360,000; 786-0 RCC cells HIF-2a reporter, luciferase luminescence, overnight; inhibition, % at 18.8 µM;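 active = inhibition of the luminescence signal of 40% or more relative to plate controls, in a single-dose primary screen at 18.75 µM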
CF NFkB block = cystic fibrosis NF-kB activation inhibition; KKLEB NF-kB-GFP reporter, PAF-induced, GFP fluorescence overnight; inhibition, % at 5 µM; hit rate 0.86% among 360,000; AID 588850;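 active = at least 50% inhibition at 5 µM, scaled per plate between neutral and stimulator controls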;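 also: PAF is a Pseudomonas aeruginosa culture filtrate used as stimulus; plate controls were PAF-stimulated DMSO wells for no effect and unstimulated DMSO wells for full effect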
The depositor's hits bear a star; . = no result shown.

SMILES	Peg3 promoter	TROY signal inh	TWEAK Fn14 block	KKLEB cytotox	HIF-2a inh	CF NFkB block
Cc1ccc(-c2cnn3c(N4CCOCC4)cc(C)nc23)cc1	-32	73*	85*	-11	-30	-8
CC(C)(C)c1cc(=O)[nH]c(SCc2ccccc2)n1	17	45	12	5	6	7
Cc1ccc(N2CC(C(=O)Nc3c4c(nn3C(C)(C)C)CS(=O)(=O)C4)CC2=O)cc1 (stereo not drawn)	2	-11	-10	-2	9	-36
Cc1nc2sc(-c3ccccc3)cc2c(=O)[nH]1	-20	32	57*	-26	-65	4
CC(Oc1ccc(F)cc1)C(=O)Nc1nc(-c2ccccn2)cs1 (stereo not drawn)	55*	74*	-94	12	11	3
CCCCOc1ccc(-c2cc(C(=O)NNC(=S)NCC)c3ccccc3n2)cc1	-37	18	-13	-89*	-44	67*
CCC(CO)Oc1cc(NCc2ccccc2)c2ncn(C(C)C)c2c1 (stereo not drawn)	15	-32	-3	-4	5	8
COc1ccc(/C=N/NC(=O)c2ccc(CN3c4cccc5cccc(c45)S3(=O)=O)cc2)cc1	-8	-13	17	9	-10	-10
COc1ccc(CCN2C(=O)c3cccc4c(C(=O)N5CCCCC5)ccc(c34)C2=O)cc1OC	89*	57*	78*	2	10	-12
O=C1C(=O)c2ccccc2C(O)=C1CCCCl	40	-4	5	-25	1	79*
Cc1ccc(NC(=O)c2ncn(CCCNCCCc3ccccc3)n2)cc1C	44	-18	0	-12	-33	15
CN(C)c1ccc(C=c2c3cc([N+](=O)[O-])ccc3n3c2cc(-c2ccccc2)[n+]3C)cc1	106*	43	76*	-52*	75*	-30
O=C(CSc1nccc(=O)[nH]1)Nc1cc(C(F)(F)F)ccc1N1CCOCC1	15	0	20	-4	9	3
COc1ccccc1Cc1c(-c2ccccc2)nc2cc(C)c(Br)c(C)n12	.	-26	10	.	-51	.
Oc1cc2c(cc1O)C(c1ccccc1)CNCC2 (stereo not drawn)	-17	-3	-9	-58*	10	19
CCOC(=O)c1c(C)n(C)c2ccc(OC)c(NC(=O)CN3CCSCC3)c12	77*	9	8	7	-7	-5
N/C(=N\OC(=O)c1cc(Br)ccc1Cl)c1ccccn1	-114	-2	41	-11	-121	-4
O=C(CC1C[C@H](C(=O)N2CCCCC2)[C@@]2(CCc3ccccc3)c3[nH]c4ccccc4c3CCN2C1=O)NCc1cccc(C(F)(F)F)c1 (stereo partly drawn)	-1	18	49	-5	-3	17
Cc1csc2ncnc(N3CCN(C(=S)Nc4ccc(C(F)(F)F)cc4)CC3)c12	14	48	51*	8	20	22
COc1ccc(/C=N/OCC(=O)NC(c2ccccc2)c2ccccc2)cc1OC	-8	25	52*	0	12	9
CCCn1ncc(/C=N/O)c1C	0	10	16	-1	19	21
CN(C)c1ccc2cc(S(=O)(=O)O)cc(O)c2c1	20	2	28	13	6	-6
COCCCN1C(=O)C(CC(=O)NCCCCc2ccccc2)CC(C(=O)N(C(C)C)C(C)C)=C1C (stereo not drawn)	-6	9	8	10	12	-6
COc1ccccc1-c1csc(C(C)(NC(C)=O)c2ccccc2)n1 (stereo not drawn)	-2	-18	-15	-1	-20	11
CCOC(=O)C(=Cc1ccc2c(c1)OCO2)c1ccccc1	-30	-37	-24	-24	-78	16
SMILES	Peg3 promoter	TROY signal inh	TWEAK Fn14 block	KKLEB cytotox	HIF-2a inh	CF NFkB block
Cc1cc(/C=N/n2cnnc2)c(C)n1-c1ccc(OCc2ccc(Cl)cc2)cc1	-35	-22	63*	-10	-26	-2
CCN1C(=O)CCN(C2CCCC2)c2nc(Nc3ccc(C(=O)NC4CCN(C)CC4)cc3OC)ncc21	66*	-15	8	-16	-35	-156
Cc1cccc(C)c1NC(=O)CN(C)C(=O)Cc1cccc(C(F)(F)F)c1	31	28	55*	2	13	-18
COc1ccc2c(Cl)c(C(=O)N/N=C/c3ccc4c(c3)OCO4)sc2c1	51*	-3	-101	-12	1	22
Cc1ccc(N=Cc2c(O)c3ccccc3oc2=O)c(C)c1	-44	55*	57*	-8	-196	-1
Cc1nc2c(o1)C(=O)c1ccccc1C2=Nc1ccccc1	104*	10	95*	-84*	8	89*
COc1cccc(OCc2nc3ncc(Br)cc3[nH]2)c1	-76	-31	6	-32	-110	15
O=C(NN=Cc1ccc(Cl)cc1Cl)c1ccccc1	-350	-52	-11	1	-230	-8
COc1ccccc1N1C(=O)c2cccnc2C1=O	8	0	4	-7	18	-12
CCS(=O)(=O)c1nc(S(=O)(=O)c2ccc(C)cc2)c(N2CCCCCC2)s1	30	0	8	-5	6	-6
COc1ccc(S(=O)(=O)N2CCCc3ccccc32)cc1OC	6	60*	56*	1	-63	0
COc1cc([C@H]2c3[nH]c4ccccc4c3C[C@H]3C(=O)N4[C@@H](c5cc(OC)c(OC)c(OC)c5)c5[nH]c6ccccc6c5C[C@H]4C(=O)N23)cc(OC)c1OC	39	8	-5	-23	52*	39
O=C(Nc1ccc(N2CCN(C(=O)c3ccccc3)CC2)c(Cl)c1)c1ccco1	-16	35	6	12	-11	10
CCCOc1ccc(/C=C2/C(=O)ON=C2C)cc1Cl	65*	8	-4	-18	4	-39
Cc1cc(OCC(=O)Nc2nccs2)c2c(C)cc(=O)oc2c1	4	15	-22	8	5	-42
O=C(Nc1ccc2c(c1)OCCO2)c1ccco1	-71	38	61*	-1	-91	-2
N#C/C(=C/c1ccc(Sc2nc3ccccc3[nH]2)o1)c1ccccc1F	-45	43	21	6	-28	-5
Cc1ccc2nsnc2c1NC(=O)c1sc2ccccc2c1Cl	4	86*	90*	-3	0	31
COc1ccc(NS(=O)(=O)c2ccc(O)c(C(=O)OCC(=O)NC(C)C3CC4CCC3C4)c2)cc1 (stereo not drawn)	1	-23	13	20	23	-22
C[n+]1c2n(c3ccccc31)N=C(c1cc(C(C)(C)C)c(O)c(C(C)(C)C)c1)CS2	86*	57*	88*	-26	2	36
CCCCCC(=O)N1C[C@H](n2cc(C3CC3)nn2)[C@@H](O)C[C@@H]1c1ccc(Cl)cc1	6	-1	10	1	9	19
O=[N+]([O-])c1ccccc1NC(=S)N/N=C/c1ccc(O)c(O)c1	-137	66*	66*	-5	-192	-17
OC(c1ccc(Cl)cc1)c1ncc(-c2ccccc2Cl)[nH]1 (stereo not drawn)	-49	-33	0	-3	-150	-5
